# Measured values as given in PubChem BioAssay AID588342 (National Center for Advancing Translational Sciences (NCATS), 2011).
# Hit rate of the full screen: of about 360,000 compounds, about 25,000 (6.9%) were called active. Not shown: some 9% with an inconclusive outcome. Only a selection was taken, and actives are over-represented in it overall. Values without a mark were called inactive. Calls follow the shape of the dose curve; as a rule, active = well fitted inhibition curve with a large enough effect; inconclusive = small, poorly fitted or top-dose-only effect; inactive = flat fitted curve, though single readings scatter.
# Target: Luciferin 4-monooxygenase (Photinus pyralis) (UniProt P08659)
# Experiment: qHTS profiling assay for firefly luciferase inhibitor/activator using purifed enzyme and Km concentrations of substrates (counterscreen for miR-21 project); also: nearly all actives have a fitted effect of over 55% in size;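 as to activity change, negative = inhibition: plate controls were vehicle for no effect and reference inhibitor for full effect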
# Conditions: purified FLuc, luminescence inhibition; series mostly up to 57.5 µM; activity change, negative = inhibition: at the top concentration
# How it was run: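 Purified P. pyralis luciferase (10nM final) with 10uM D-luciferin and 10uM ATP (Km levels) in 50mM Tris acetate pH 7.5, 10mM Mg acetate, 0.01% Tween-20, 0.05% BSA; qHTS 6-point titration, ~60 µM downward; luminescence read.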
# Potency is read from the fitted curve at half-maximal effect.
# Chain of Luciferin 4-monooxygenase (Photinus pyralis) (P08659 whole entry, looked up): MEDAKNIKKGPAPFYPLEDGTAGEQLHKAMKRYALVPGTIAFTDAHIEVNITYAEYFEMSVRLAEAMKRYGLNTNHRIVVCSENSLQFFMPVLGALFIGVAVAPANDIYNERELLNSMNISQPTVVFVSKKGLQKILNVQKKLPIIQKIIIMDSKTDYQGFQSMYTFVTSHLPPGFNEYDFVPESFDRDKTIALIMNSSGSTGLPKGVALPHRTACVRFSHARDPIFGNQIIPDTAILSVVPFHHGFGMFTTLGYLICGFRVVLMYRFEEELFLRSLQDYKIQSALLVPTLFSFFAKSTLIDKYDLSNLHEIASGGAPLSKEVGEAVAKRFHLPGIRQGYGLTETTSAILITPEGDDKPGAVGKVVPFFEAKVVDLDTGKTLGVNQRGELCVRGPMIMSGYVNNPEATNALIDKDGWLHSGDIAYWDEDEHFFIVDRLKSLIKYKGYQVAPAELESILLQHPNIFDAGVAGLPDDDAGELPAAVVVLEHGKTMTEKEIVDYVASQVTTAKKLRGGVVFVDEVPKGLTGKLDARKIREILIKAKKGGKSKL
SMILES,"activity change, negative = inhibition",Potency
Cc1cnc(NC(=O)Cn2cnc3c2c(=O)n(C)c(=O)n3C)s1,-0.119%,–
N=c1c2c(-c3ccccc3)c(-c3ccccc3)n(Cc3ccccc3)c2ncn1CCCO,0.125%,–
Cc1ccc(SCCC(=O)Nc2cc(C)on2)cc1,-1.52%,–
Cc1cccc(OCCCC(=O)Nc2sc3c(c2C(N)=O)CCC(C)C3)c1 (stereo unspecified),-8.63%,–
COc1ccc(CCCc2nnc(SCc3nc4ccccc4c(=O)[nH]3)n2C)cc1,2.77%,–
Cc1cc([N+](=O)[O-])c(-c2ccc(/C=N/n3cnnc3)o2)cc1Cl,0.263%,–
Cc1sc2nc(CC(N)=O)[nH]c(=O)c2c1-c1ccccc1,2.11%,–
C[C@H](NC(=O)c1ccccc1Cl)C(=O)OCC(=O)N1CCN(c2ccccc2)CC1,1.68%,–
Cc1ccc(NC(=O)CN(C)C(=O)Cn2nnc(-c3ccccc3)n2)cc1,1.45%,–
O=C(NCCc1ccc(F)cc1)c1ccc(S(=O)(=O)N2CCCCC2)cc1,-2.12%,–
Cc1cc(C)cc(NC(=O)CSc2oc(-c3ccccc3)nc2S(=O)(=O)c2ccc(Cl)cc2)c1,-3.79%,–
Cc1c(C(=O)NCCCc2ccccc2)cccc1[N+](=O)[O-],3.72%,–
COc1ccccc1C(=O)NC(=O)COC(=O)C1CC1,–,9.53 µM (active)
Cc1ccc(CNC(=O)COc2ccc3c(c2)CCC3)cc1,3.72%,–
COc1cccc2[nH]c(C(=O)NCCc3ccccc3)cc12,–,23.9 µM (active)
CCN1CCN(c2nc(Nc3cccc(F)c3)nc(N)c2[N+](=O)[O-])CC1,-1.68%,–
CCCn1c(C)cc(/C=C(\C#N)C(=O)OCC(=O)N(C)c2c(N)n(Cc3ccccc3)c(=O)[nH]c2=O)c1C,–,10.7 µM (active)
O=C(Nc1ccccc1)c1ccc2c(c1)OCCCO2,–,1.2 µM (active)
O=C(CCSc1ccccc1)N1CCN(c2ccccc2F)CC1,–,10.7 µM (active)
COC(=O)C1[C@H]2SC(C)(C)C(C(=O)OC)N2C(=O)N1Cc1nc2ccccc2s1 (stereo partly specified),-2.91%,–
N#Cc1ccc(OCc2nnc(-c3ccc([N+](=O)[O-])cc3)o2)cc1,1.84%,–
CCc1nnc(SCc2c(F)cccc2Cl)c2cc3sccc3n12,-0.0505%,–
COc1cccc(CNC(=O)c2n[nH]c3ccccc23)c1,–,26.9 µM (active)
COc1ccc(/C=C/c2nnc(NC(=O)C(C)C)s2)cc1,–,2.69 µM (active)
Cc1cccc(NC(=O)Cn2c(=O)n(CCC(C)C)c(=O)c3cccnc32)c1,-4.8%,–
O=C1N(Cc2ccccc2)c2ccc(Cl)cc2C1(O)c1c[nH]c2ccccc12 (stereo unspecified),-10.9%,–

SMILES,"activity change, negative = inhibition",Potency
Cc1occc(=O)c1OCc1ccc(F)cc1,-0.892%,–
Cc1cc(C)nc(S/C=C/C(=O)c2ccccc2)n1,–,3.79 µM (active)
Cc1nc(-c2ccc(Cl)cc2)sc1C1(C)CC(c2ccccc2F)=NO1 (stereo unspecified),–,19 µM (active)
COc1ccccc1C(=O)OCc1cc(=O)n2nc(-c3cccs3)sc2n1,4.29%,–
Cc1ccc(NC(=O)CSc2nc3ccccc3c3nc(CCn4cncc4C)nn23)cc1F,3.74%,–
CCOc1ccc(N(C)S(=O)(=O)c2cc(-c3cnc(C)o3)ccc2OC)cc1,-13.9%,–
COc1ccccc1OCCOc1ccc(/C=C2\C(=N)N3N=C(C)SC3=NC2=O)cc1,-12.2%,–
COc1ccc(-n2c(SC)nc3sc4c(c3c2=O)CCN(C(C)=O)C4)cc1,-0.891%,–
COC(=O)C1=CO[C@@H](O[C@@H]2O[C@H](CO)[C@@H](O)[C@H](O)[C@H]2O)C2C1C[C@H](O)[C@@H]2C (stereo partly specified),-0.138%,–
COc1ccc(-c2cc3ncccc3cn2)cc1,–,5.36 µM (active)
COc1ccc(C)cc1S(=O)(=O)Nc1cc2c3c(c1)CCC(=O)N3CCC2,0.954%,–
CCOc1ccc(N2C(=O)CC(N(CCc3ccc(OC)c(OC)c3)C(=S)Nc3ccccc3)C2=O)cc1 (stereo unspecified),0.272%,–
CCCOC(=O)c1c(NC(=O)c2cc3nc(-c4ccc(OC)cc4)cc(C(F)(F)F)n3n2)sc2c1CCCC2,-5.72%,–
COc1ccc(C(=O)c2oc3ccccc3c2NC(=O)COc2cccc(C)c2)cc1,-3.19%,–
CCOC(=O)c1ccccc1NC(=O)COC(=O)C(Cc1c[nH]c2ccccc12)NC(C)=O (stereo unspecified),6.1%,–
CC(Oc1ccccc1[N+](=O)[O-])C(=O)N/N=C/c1ccoc1 (stereo unspecified),2.82%,–
COc1cccc(N(CC(=O)NC2CCCC2)C(=O)CCCC(=O)Nc2ccccn2)c1,0.401%,–
CN1CCN(S(=O)(=O)c2cccc(C(=O)O)c2)CC1,-0.781%,–
O=C(COC(=O)c1ccc2ncsc2c1)Nc1ccc(Cl)cc1,-0.692%,–
CC(C)CC(=O)N1CCN(Cc2ccccc2Br)CC1,–,inactive
CCCn1nnc2sc3c(c2c1=O)CCC(C)C3 (stereo unspecified),–,15.1 µM (active)
Cc1ccc(NC(=O)c2ccccn2)cc1S(=O)(=O)N1CCOCC1,-1.27%,–
Cc1ccccc1CSc1nc2c([nH]c3ccccc32)c(=O)n1C,-1.85%,–
CCOC(=O)c1c(S(=O)(=O)N2CCCC(C(=O)NCc3cccc(C)c3)C2)c(C)n(C)c1C (stereo unspecified),-1.83%,–
Cc1c(C(N)=O)sc2ncn(CCOc3ccccc3)c(=O)c12,-2.28%,–
